Bioassay records: PubChem BioAssay, National Center for Advancing Translational Sciences (NCATS)
CHX counter: counter-screen for Shiga toxin inhibitors: cycloheximide protein synthesis inhibition; max response, %; cell reporter, cycloheximide protein synthesis inhibition counterscreen; actives 12% (n = 300,000); AID 2314; in the data active = max response mostly above about 13%, no sharp cut-off; inactive = mostly below about 14%; note: read at 38.3 µM for the half of the compounds with a filed dose; 0% is about no effect
Sm TGR inh: inhibitors of Schistosoma mansoni thioredoxin glutathione reductase; Potency, µM (top dose mostly 114 µM), inactives show at the top dose activity change, negative = inhibition, usual class: inhibitors; actives 3% (n = 360,000); purified TGR, DTNB reduction, TNB absorbance 405 nm; note: potency is the fitted concentration of half-maximal effect; % is set by controls: 0 for no effect and ±100 for the full control effect; nearly all actives have a fitted effect of over 60% in size
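TGR 20 nM + NADPH 100 uM (dispensed conc.), cpd preinc 15 min RT; start with NADPH (500 uM addition) then DTNB (15 mM addition). Kinetic TNB absorbance, 405 nm filter. Four-parameter Hill fit across titration.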
LmPK inh: blocks Leishmania mexicana pyruvate kinase activity; Q27686; purified LmPK, Kinase-Glo ATP luminescence, 1 h; Potency, µM (highest dose often 57.5 µM), without a hit: top-dose activity change, negative = inhibition, actives largely listed as inhibitors; actives 0.37% (n = 290,000); note: potency is the fitted concentration of half-maximal effect; % is set by controls: 0 for no effect and ±100 for the full control effect
Target sequence (Q27686 whole entry, looked up): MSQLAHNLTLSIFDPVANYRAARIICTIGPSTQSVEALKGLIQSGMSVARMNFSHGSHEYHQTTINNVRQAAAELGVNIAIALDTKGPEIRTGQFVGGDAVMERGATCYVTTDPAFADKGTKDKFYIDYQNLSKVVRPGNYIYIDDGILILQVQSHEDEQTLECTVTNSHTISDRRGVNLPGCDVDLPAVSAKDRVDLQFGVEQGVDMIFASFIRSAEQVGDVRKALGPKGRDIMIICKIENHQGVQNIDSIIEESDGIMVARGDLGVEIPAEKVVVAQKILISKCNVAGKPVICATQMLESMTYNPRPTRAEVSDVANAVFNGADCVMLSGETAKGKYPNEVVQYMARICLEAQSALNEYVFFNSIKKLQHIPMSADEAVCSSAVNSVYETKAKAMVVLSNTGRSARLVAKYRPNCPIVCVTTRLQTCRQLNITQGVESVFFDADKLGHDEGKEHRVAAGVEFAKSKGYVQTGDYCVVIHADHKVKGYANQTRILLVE
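qHTS format; LmPK 0.1 nM; substrates PEP 0.5 mM and ADP 0.1 mM. One-hour room-temperature incubation, then coupled luciferase luminescence; 0.5 nM enzyme wells mark activation.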
Giardia FBPA inh: inhibitors of Giardia lamblia fructose-1,6-bisphosphate aldolase; A8B2U2; purified Giardia FBPA; Potency, µM (highest dose often 59.6 µM), without a hit: top-dose activity, negative = inhibition, hits mostly inhibitors; actives 0.71% (n = 290,000); AID 2451; note: potency is the fitted concentration of half-maximal effect; % is set by controls: 0 for no effect and ±100 for the full control effect; nearly all actives have a fitted effect of over 55% in size
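40 nM FBPA preincubated 10 min at RT with compound (up to 57.5 uM final), then substrate plus GAPDH/TPI/NAD/arsenate coupling and diaphorase/resazurin added. Fluorescence read after 20 min at RT, 525/598 nm.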
Tb PYK inh: T. brucei pyruvate kinase inhibition | actives 0.12% (n = 410,000) | TbPYK enzyme, Kinase-Glo Plus ATP luminescence, 45 min | Potency, µM (titrated, usually from 76.8 µM), without a hit: top-dose activity, negative = inhibition, actives largely listed as inhibitors | Q57TT1; note: potency is the fitted concentration of half-maximal effect; % is set by controls: 0 for no effect and ±100 for the full control effect; nearly all actives have a fitted effect of over 50% in size
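Readout: single end-point luminescence (Kinase-Glo Plus, 10 min). Reaction conditions were TbPYK/substrate plus 130 uM ADP, 45 min at RT, pH 7.2 TEA buffer. No-enzyme wells served as controls, and data were normalized before concentration-response fitting.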
Shiga toxin inh: blocks Shiga toxin action in Vero cells; Vero cells, Shiga toxin protein synthesis inhibition reporter; inhibition, % at 38.7 µM; actives 9.2% (n = 290,000); AID 2315; in the data active = inhibition mostly above about 28%, no sharp cut-off; inactive = mostly below about 43%; note: 0% is about no effect
An asterisk follows results filed as active; ? = inconclusive; nt = no result given; [ ] = another dose, or the depositor's remark. The sample as a whole holds a higher share of hits than the screen did. Unless noted, calls come from the whole dose curve; as a rule, active = well fitted curve in the direction sought with a large enough effect; inconclusive = small, poorly fitted or top-dose-only effect, or another doubt; inactive = no such curve, though single readings can be large; an effect the other way counts as inactive or inconclusive.

SMILES	CHX counter	Sm TGR inh	LmPK inh	Giardia FBPA inh	Tb PYK inh	Shiga toxin inh
COc1ccc(CCc2nnc(CCC(=O)NCc3ccc4ncccc4c3)o2)cc1	17*	3%	-1%	1%	0%	34
OC(c1ccc(F)cc1)(C1CCCCC1)C(CN1CCOCC1)c1ccccc1 (centres undefined)	-2	89µM*	12%	-17%	-4%	nt
NNc1nncc2ccccc12	nt	nt	nt	5µM*	-8%[33.2 µM]	nt
CCOC(=O)c1sc2ccccc2c1S(=O)(=O)Nc1ccc(OC)c(Cl)c1	nt	-3%	nt	nt	?	nt
C/C(=N\NC(=O)CN(c1ccc(Oc2ccccc2)cc1)S(C)(=O)=O)C(C)(C)C	33*	-1%	5%	-4%	2%	39
COc1ccc(OC)c(NC(=O)c2cc(-c3cc(C)ccc3O)n[nH]2)c1	-2	4%	5%	7%	5%	36
CCc1ccc(CNC(=O)CCn2c(=O)c3cccn3c3ccc(F)cc32)cc1	nt	1%	nt	nt	1%	nt
Cc1c(C(=O)N2C[C@@H](C)O[C@@H](C)C2)oc2c(F)cccc12	40*	-33%	2%	0%	7%	70*
CCOc1ccc(Sc2cc(C(=O)NC(C)c3ccccc3)c3ccccc3n2)cc1 (centres undefined)	nt	3%	nt	nt	3%	nt
CN(C)c1ccc(NC(=O)CCCc2ccccc2)cc1	36*	-8%	-8%	?	?	100*
CCOc1ccc(NC(=O)C2CCCN(c3nnc(-n4c(C)ccc4C)s3)C2)cc1 (centres undefined)	nt	-26%	nt	nt	-11%	nt
CSCC[C@H](NC(=O)[C@@H]1CCCN1C(=O)[C@H](CCCN=C(N)N)NC(=O)[C@H](CC(C)C)NC(=O)[C@@H]1CCCN1C(=O)[C@@H](NC(=O)[C@@H](N)CCC(N)=O)C(C)C)C(=O)N[C@H](C(=O)N[C@@H](Cc1ccc(O)cc1)C(=O)N[C@@H](CCCCN)C(=O)O)[C@@H](C)O	-5	nt	nt	-6%	nt	-6
CCN(CC)CCCNC(=O)c1ccc2c3n(nc2c1)-c1ccc(Cl)cc1CO3	nt	-5%	nt	nt	2%	nt
CCNC(=O)COc1ccc(/C=C2\COc3ccccc3C2=O)cc1OC	2	40µM*	-2%	4%	-1%	-4
Cc1ccccc1-c1nnc(NC(=O)c2cc3ccccc3oc2=O)s1	-3	6%	3%	2%	nt	-15
COc1cccc(C(=O)N(C)c2nnc(-c3ccncc3)s2)c1	6	1%	-2%	nt	-7%	14
O=C(c1[nH]c(C(F)(F)F)nc1-c1ccccc1)N1CCC(Cc2ccccc2)CC1	nt	nt	nt	nt	12%	nt
O=c1[nH]c2ccccc2cc1CN(Cc1ccco1)S(=O)(=O)c1ccccc1	-2	-30%	5%	-1%	0%	-3
Cc1ccccc1NC(=S)NC(=O)/C=C/c1ccco1	17	6.3µM*	13%	-29%	-14%	13
CC(=O)NNC(=S)NC(=O)c1ccccc1	1	50%	8%	?	-4%	10
COc1ccc(C=CC(=O)c2cc(O)ccc2O)cc1	nt	nt	nt	nt	-4%	nt
Cc1ccc(S(=O)(=O)CCC(=O)c2cccc([N+](=O)[O-])c2)cc1	7	?	2%	-6%	?	15
O=C(CSc1oc(-c2ccco2)nc1S(=O)(=O)c1ccc(Cl)cc1)Nc1ccc(F)cc1	nt	?	nt	nt	-1%	nt
CCOC(=O)c1cc(C)n(CC2CCC(C(=O)Nc3cccc(C(C)=O)c3)CC2)c1C (centres undefined)	nt	-9%	nt	nt	-4%	nt
Cc1cccc(NC(=S)NC(=O)CCc2ccccc2)c1	18*	-3%	0%	1%	-6%	72*
SMILES	CHX counter	Sm TGR inh	LmPK inh	Giardia FBPA inh	Tb PYK inh	Shiga toxin inh
CSc1nsc(SCC(=O)NCc2ccc(C)cc2)n1	-3	3%	-1%	3%	-2%	-5
O=C(NCc1ccco1)c1ccc(OCC2CCCO2)cc1 (centres undefined)	20*	0%	1%	9%	nt	23
Cc1ccnc(NC(=O)Nc2cccc(F)c2)n1	28*	-8%	-27%	4%	3%	79*
O=C(CCNC(=O)c1ccc(Br)cc1)NNC(=O)COc1ccccc1F	nt	nt	nt	nt	3%	nt
COc1ccc(CNC(=O)c2sc3nc4n(c(=O)c3c2C)CCCCC4)cc1	nt	8.9µM*	nt	nt	-27%	nt
CSc1ccccc1OCc1cc(C(=O)N(C)CC2COCCO2)no1 (centres undefined)	30*	3%	-4%	nt	4%	61*
